We go through six molecules from PubChem BioAssay (EPA / NIEHS).

The source made the active and inactive calls. How the source made its calls: active means hit-call score of the fitted dose curve at least 0.9, where 1 is the maximum; inactive means score below 0.9.

A word on the AC50: it is the midpoint of the concentration-response curve, whichever way the signal moves.

Sequence of E-selectin (Homo sapiens) (P16581 whole entry, looked up): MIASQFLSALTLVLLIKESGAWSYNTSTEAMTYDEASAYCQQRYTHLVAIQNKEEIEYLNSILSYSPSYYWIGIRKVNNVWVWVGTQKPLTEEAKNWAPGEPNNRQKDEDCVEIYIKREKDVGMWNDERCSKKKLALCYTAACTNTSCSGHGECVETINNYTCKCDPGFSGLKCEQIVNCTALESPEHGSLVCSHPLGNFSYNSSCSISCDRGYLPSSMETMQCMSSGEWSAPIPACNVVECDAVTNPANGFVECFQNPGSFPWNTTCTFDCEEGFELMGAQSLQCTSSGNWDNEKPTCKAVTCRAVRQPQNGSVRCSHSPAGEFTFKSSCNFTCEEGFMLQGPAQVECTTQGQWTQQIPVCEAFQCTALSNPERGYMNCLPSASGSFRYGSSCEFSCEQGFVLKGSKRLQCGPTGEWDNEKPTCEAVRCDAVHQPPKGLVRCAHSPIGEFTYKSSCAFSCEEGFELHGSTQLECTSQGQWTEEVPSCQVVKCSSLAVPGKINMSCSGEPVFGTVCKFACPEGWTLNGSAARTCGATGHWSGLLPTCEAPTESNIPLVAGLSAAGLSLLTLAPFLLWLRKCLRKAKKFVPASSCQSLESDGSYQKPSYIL

Read-out in the first experiment: E-selectin (Homo sapiens) (UniProt P16581)
Description: BSK_3C_Eselectin: BioMAP Diversity Plus: 3C Assay for Eselectin Biomarker Activity (AID 2283015).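 On outcome: cell surface E-selectin protein quantified by ELISA 24 h after dosing.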 The following applies: primary human endothelial cells (HUVEC); actives raise or lower the signal. Summed up:
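Primary human umbilical vein endothelial cells (3C system) were dosed with chemical and cell-surface E-selectin measured by ELISA 24 h later. Bidirectional curve fitting used DMSO as negative control and baseline.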
In the case of `CCCCN(CCCC)C(=O)N(CCCC)CCCC`, the AC50 was 6.65 µM (active).

For `C=CC(C)(O)CCC=C(C)C` (stereo unspecified), the result was inactive.

Turning to `CCCCCCC(CO)CCCC` (stereo unspecified), the outcome was inactive.

Consider `CN(C)C(=O)Nc1ccc(Oc2ccc(Cl)cc2)cc1`, for which the AC50 was 20 µM (active).

On to `CC(=O)c1c(C)c([N+](=O)[O-])c(C(C)(C)C)c([N+](=O)[O-])c1C`, for which the outcome was inactive.

As for `CCCCCC(C=O)=Cc1ccccc1`, the AC50 was 35.2 µM (active).

Read-out in the next experiment: Interleukin-1 alpha (IL1a), IL1A (gene 3552)
Description: BSK_BE3C_IL1a: BioMAP Diversity Plus: BE3C Assay for Interleukin-1 alpha (IL1a) Biomarker Activity (AID 2283016). To be noted: primary human bronchial epithelial cells; actives raise or lower the signal. Summed up: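 BE3C primary human bronchial epithelium; cpd 24 h; IL-1a by ELISA; bidirectional fit vs DMSO; parallel SRB (0.1% SRB, 10% TCA fix, 560 nm) for cytotoxicity.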
Turning to `CCCCN(CCCC)C(=O)N(CCCC)CCCC`, the half-maximal activity concentration (AC50) was 8.05 µM (active).

In the case of `C=CC(C)(O)CCC=C(C)C` (stereo unspecified), the outcome was inactive.

Take `CCCCCCC(CO)CCCC` (stereo unspecified): the outcome was inactive.

Regarding `CN(C)C(=O)Nc1ccc(Oc2ccc(Cl)cc2)cc1`, the AC50 is 3.97 µM (active).

As for `CC(=O)c1c(C)c([N+](=O)[O-])c(C(C)(C)C)c([N+](=O)[O-])c1C`, the outcome was inactive.

In the case of `CCCCCC(C=O)=Cc1ccccc1`, the result was inactive.

Read-out in a further experiment: Monocyte Chemoattractant Protein-1 (MCP1), CCL2 (gene 6347)
Description: BSK_3C_MCP1: BioMAP Diversity Plus: 3C Assay for Monocyte Chemoattractant Protein-1 (MCP1) Biomarker Activity (AID 2283017). The following applies: primary human endothelial cells (HUVEC); actives raise or lower the signal. Summed up: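 Primary human umbilical vein endothelial cells (3C system) were exposed to test chemical for 24 h, after which MCP-1 was quantified by ELISA. Activity was fitted bidirectionally against DMSO as negative control and baseline.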
On to `CCCCN(CCCC)C(=O)N(CCCC)CCCC`, for which the AC50 is 8.46 µM (active).

As for `C=CC(C)(O)CCC=C(C)C` (stereo unspecified), the outcome was inactive.

Take `CCCCCCC(CO)CCCC` (stereo unspecified): the outcome was inactive.

In the case of `CN(C)C(=O)Nc1ccc(Oc2ccc(Cl)cc2)cc1`, the half-maximal activity concentration (AC50) was 3.97 µM (active).

On to `CC(=O)c1c(C)c([N+](=O)[O-])c(C(C)(C)C)c([N+](=O)[O-])c1C`, for which the result was inactive.

For `CCCCCC(C=O)=Cc1ccccc1`, the AC50 was 31.5 µM (active).

Read-out in another experiment: Monocyte Chemoattractant Protein-1 (MCP1), CCL2 (gene 6347)
The experiment is described as follows: BSK_4H_MCP1: BioMAP Diversity Plus: 4H Assay for Monocyte Chemoattractant Protein-1 (MCP1) Biomarker Activity (AID 2283018). The following applies: primary human endothelial cells (HUVEC); actives raise or lower the signal. The essentials:
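ELISA read-out of MCP-1 from human vascular endothelial primary cells taken at 24 hours after compound exposure. Activity was fitted in both directions relative to DMSO, which served as negative control.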
Take `CCCCN(CCCC)C(=O)N(CCCC)CCCC`: the AC50 is 6.41 µM (active).

With `C=CC(C)(O)CCC=C(C)C` (stereo unspecified), the outcome was inactive.

Take `CCCCCCC(CO)CCCC` (stereo unspecified): the result was inactive.

Regarding `CN(C)C(=O)Nc1ccc(Oc2ccc(Cl)cc2)cc1`, the AC50 is 12.1 µM (active).

With `CC(=O)c1c(C)c([N+](=O)[O-])c(C(C)(C)C)c([N+](=O)[O-])c1C`, the result was inactive.

Consider `CCCCCC(C=O)=Cc1ccccc1`, for which the AC50 is 27.8 µM (active).

Read-out in another experiment: Human Leukocyte Antigen - DR isotype (HLADR), HLA-DRA (gene 3122)
Description: BSK_3C_HLADR: BioMAP Diversity Plus: 3C Assay for Human Leukocyte Antigen - DR isotype (HLADR) Biomarker Activity (AID 2283019). The following applies: primary human endothelial cells (HUVEC); actives raise or lower the signal. The essentials: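 Primary human umbilical vein endothelial cells (3C system) were dosed with compound and cell-surface HLA-DR was quantified by ELISA at 24 h. Activity was fitted bidirectionally against DMSO as negative control and baseline.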
`CCCCN(CCCC)C(=O)N(CCCC)CCCC`: the AC50 is 6.8 µM (active).

Consider `C=CC(C)(O)CCC=C(C)C` (stereo unspecified), for which the outcome was inactive.

Turning to `CCCCCCC(CO)CCCC` (stereo unspecified), the result was inactive.

For the molecule `CN(C)C(=O)Nc1ccc(Oc2ccc(Cl)cc2)cc1`, the result was inactive.

On to `CC(=O)c1c(C)c([N+](=O)[O-])c(C(C)(C)C)c([N+](=O)[O-])c1C`, for which the result was inactive.

Regarding `CCCCCC(C=O)=Cc1ccccc1`, the AC50 was 36.6 µM (active).

Read-out in the next experiment: Interleukin-8 (IL8), CXCL8 (gene 3576)
The experiment is described as follows: BSK_3C_IL8: BioMAP Diversity Plus: 3C Assay for Interleukin-8 (IL8) Biomarker Activity (AID 2283020). The following applies: primary human endothelial cells (HUVEC); actives raise or lower the signal. The essentials:
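ELISA read-out of IL-8 from human umbilical vein endothelium, measured 24 h after chemical dosing. Activity is expressed relative to DMSO negative control, with both increases and decreases fitted.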
Turning to `CCCCN(CCCC)C(=O)N(CCCC)CCCC`, the AC50 was 4.98 µM (active).

On to `C=CC(C)(O)CCC=C(C)C` (stereo unspecified), for which the outcome was inactive.

As to `CCCCCCC(CO)CCCC` (stereo unspecified), the result was inactive.

For the molecule `CN(C)C(=O)Nc1ccc(Oc2ccc(Cl)cc2)cc1`, the result was inactive.

Turning to `CC(=O)c1c(C)c([N+](=O)[O-])c(C(C)(C)C)c([N+](=O)[O-])c1C`, the outcome was inactive.

Turning to `CCCCCC(C=O)=Cc1ccccc1`, the AC50 is 28.8 µM (active).
